Rows were chosen to be rich in hits. Some 12% of all compounds tested hit in one or more screens of this group.
HP1b binding inh = HTS for Inhibitors of HP1-beta Chromodomain Interactions with Methylated Histone Tails. Potency, µM (titrated, usually from 114 µM), hits mostly inhibitors. AlphaScreen HP1-beta / biotin-H3K9me3 peptide binding. Chromobox protein homolog 1 (Homo sapiens), P83916. hit rate 0.56% among 390,000; also: nearly all actives have a fitted effect of over 70% in size
Target sequence (P83916 whole entry, looked up): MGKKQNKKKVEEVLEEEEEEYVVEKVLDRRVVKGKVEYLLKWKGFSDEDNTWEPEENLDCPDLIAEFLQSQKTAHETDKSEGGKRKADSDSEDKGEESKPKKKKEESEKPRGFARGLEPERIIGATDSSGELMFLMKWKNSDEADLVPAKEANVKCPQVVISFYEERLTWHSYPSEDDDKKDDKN
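AlphaScreen: HP1-beta (50 nM) preformed 30 min with biotin-H3(1-18)K9me3 peptide (50 nM) in PBS pH 7.4, 0.01% Tween-20. Compound added for 30 min at RT, then streptavidin donor/nickel chelate acceptor beads (10 ug/mL) for 30 min.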
JMJD2A Tudor = qHTS Assay for Inhibitors of JMJD2A-Tudor Domain | Potency, µM (highest dose often 114 µM), usual class: inhibitors | Lysine-specific demethylase 4A (Homo sapiens), O75164 | AID 504339, 2011 | AlphaScreen JMJD2A-Tudor / H3K4me3 peptide binding | hit rate 4.4% among 390,000; also: nearly all actives have a fitted effect of over 50% in size
Sfp PPTase inh = qHTS Assay for Inhibitors of Bacillus subtilis Sfp phosphopantetheinyl transferase (PPTase); 4'-phosphopantetheinyl transferase ffp (Bacillus subtilis), Q9F4F7; AID 1490, 2009; hit rate 3.5% among 310,000; Potency, µM, hits mostly inhibitors; Biochemical Sfp PPTase activity, qHTS;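 also: the enzyme is Sfp with the accession as filed and its product quenches rhodamine fluorescence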
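Reaction rates are the 30-min fluorescence difference (ex 525, em 598 nm) in wells containing 15 nM Sfp, 5 uM rhodamine-CoA and 12.5 uM BHQ-2-YbbR at pH 7.6 with 10 mM MgCl2.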
BAZ2B inh = qHTS Assay for Inhibitors of BAZ2B | Bromodomain adjacent to zinc finger domain protein 2B (Homo sapiens), Q9UIF8 | AlphaScreen BAZ2B-H3K14Ac peptide displacement | hit rate 4.4% among 360,000 | Potency, µM (highest dose often 114 µM), usual class: inhibitors; also: nearly all actives have a fitted effect of over 60% in size
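Inhibition is scored as reduced AlphaScreen emission. The BAZ2B/b-H3(5-23)K14Ac complex (50 nM each) in PBS pH 7.4, 0.01% Tween-20 meets compound (up to 110 uM) for 30 min at RT before bead addition.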
G9a block = qHTS Assay for Inhibitors of Histone Lysine Methyltransferase G9a; Potency, µM (titrated, usually from 102 µM), hits mostly inhibitors; AID 504332, 2011; hit rate 8.8% among 350,000; G9a H3K9 monomethylation, AlphaScreen, 2 h; Histone-lysine N-methyltransferase EHMT2 (Homo sapiens), Q96KQ7; also: nearly all actives have a fitted effect of over 75% in size
Target sequence (Q96KQ7 913-1193 limits assumed): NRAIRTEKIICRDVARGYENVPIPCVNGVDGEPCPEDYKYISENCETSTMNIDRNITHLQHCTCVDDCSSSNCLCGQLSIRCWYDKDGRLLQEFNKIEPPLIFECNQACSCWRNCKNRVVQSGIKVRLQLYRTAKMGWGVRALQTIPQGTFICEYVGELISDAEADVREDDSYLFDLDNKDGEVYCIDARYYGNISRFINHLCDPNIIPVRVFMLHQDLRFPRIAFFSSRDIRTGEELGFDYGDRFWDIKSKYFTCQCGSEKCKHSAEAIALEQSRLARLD
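Readings reflect AlphaScreen signal from monomethyl-H3K9 antibody detection. HMT at 20 nM; substrate b-H3K9 500 nM; cofactor SAM 20 uM; 2 h RT reaction; compounds tested as titrations in qHTS with 15 min preincubation.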
Numbers stand for hits; – = inactive; ? = inconclusive; · = no result shown; ! = a repeat was not active; [ ] = remark or other dose. Calls follow the shape of the dose curve; as a rule, active = well fitted curve in the direction sought with a large enough effect; inconclusive = small, poorly fitted or top-dose-only effect, or another doubt; inactive = no such curve, though single readings can be large; an effect the other way counts as inactive or inconclusive.

SMILES	HP1b binding inh	JMJD2A Tudor	Sfp PPTase inh	BAZ2B inh	G9a block
Clc1ccc(-c2csc(N/N=C/c3cccnc3)n2)c(Cl)c1	–	?	?	?	?
CCc1ccc(-c2nc(CN3CCCC(C(=O)O)C3)c(C)o2)cc1 (centres undefined)	–	–	–	–	?
O=C(Cn1nc(-c2ccc(Cl)cc2)c2ccccc2c1=O)NCC1CCCO1 (centres undefined)	?	35µM	–	–	–
CCC[C@H]1NC(=O)[C@H](C)N(C)C(=O)C(C)(C)C(=O)C(C)NC(=O)[C@H](Cc2ccc(OC)cc2)N(C)C(=O)[C@H](C(C)C)N(C)C(=O)CNC(=O)[C@H](CC(C)C)N(C)C(=O)CNC(=O)[C@H]([C@@H](C)CC)OC(=O)[C@H]1C (some centres undefined)	–	22µM	·	·	·
S=C(Nc1ccccc1)Nc1nc2ccccc2n1CCOc1ccccc1	–	44.7µM	–	6.31µM	–
COc1ccc(NC(=O)c2cccc(C(=O)Nc3ccc(OC)cc3)n2)cc1	·	·	?	–	71µM
Cc1nc(-c2ccc(Cl)cc2)oc1COC(C)(C)C(=O)O	·	·	–	·	–[12.7 µM]
O=C(Cn1c(=O)n(Cc2ccco2)c(=O)c2cc(Cl)ccc21)NCC1CCCO1 (centres undefined)	–	–	40µM	–	–[12.7 µM]
Cc1ccc(S(=O)(=O)Nc2c(C)nn(C)c2C)cc1C	–	–	·	–	–
Cc1nn(S(=O)(=O)c2ccc(Br)cc2)c(C)c1S(=O)(=O)N1CCCCCC1	–	–	·	–	–
COc1cc(CNC(=O)C2CC2)ccc1OCc1ccccc1	–	–	–	–	–
CC1(c2ccccc2)CC(C)(C)N2C(=O)C(=O)c3cccc1c32 (centres undefined)	–	?	?	28µM	?
Cc1ccc(C2C(C(=O)O)c3ccccc3C(=O)N2C)c(C)c1 (centres undefined)	–	–	–	–	–
CC(Nc1ccccc1)c1cc(Cl)ccc1O (centres undefined)	–	–	–	–	–
Cc1ccc(NC(=O)CSc2nnc(-c3cnccn3)n2Cc2ccco2)cc1	–	–	20µM	?	–[12.7 µM]
CC(=O)NC1=NN(C(C)=O)C(c2ccccc2)S1 (centres undefined)	–	11µM	–	–	–
CCc1ccc(C(=O)c2cn(CC(=O)Nc3ccc4c(c3)OCO4)c3cc(OC)c(OC)cc3c2=O)cc1	–	–	·	79µM	–
CC(=O)N1CCN(c2ccc(NCc3ccc(-c4cccc(Cl)c4)o3)cc2)CC1	?	39.8µM	·	·	·
CCOC(=O)c1ccc(NC(=S)NCCCN2CCCC2=O)cc1	–	–	–	–	–
CC(C)C[C@@H](CN)NC(=O)c1nc[nH]c1C(=O)N[C@@H](C)C(=O)CNC[C@H](C)NC(=O)c1nc[nH]c1C(=O)N[C@@H](Cc1ccccc1)C(=O)O	–	79µM	·	·	·
Cc1cc2oc(=O)cc(CN3CCC(C)CC3)c2cc1Cl	–	–	–	–	–
COC(=O)/C=C1/SC(=NC(=O)c2ccc(F)cc2)NC1=O	–	–	28µM	–	?
C=CC[C@H]1CC(Cc2ccccc2)=C[C@H](CC=C)N1	?	?	–	–	45µM
O=C(NCc1cccnc1)C1CCN(Cc2cc3ccccc3n2Cc2ccccc2)CC1	–	?	·	?	–
Clc1ccc(SCCCCN2CCOCC2)cc1	40µM	5.6µM	–	32µM	4µM
SMILES	HP1b binding inh	JMJD2A Tudor	Sfp PPTase inh	BAZ2B inh	G9a block
CCc1cccc(NC(=O)CCc2nc3sc4c(c3c(=O)[nH]2)CCCC4)c1	–	?	·	71µM	–
C[n+]1ccc(C(=O)Nc2ccccc2Cl)cc1	–	?	–	?	25µM
COc1cc(/C=N/NC(=O)c2c(C)nc3ccc(Cl)cn23)cc(OC)c1OC	–	22µM	–	?	·
COCCn1c(-c2ccco2)csc1=Nc1cccnc1	–	89.1µM	20µM	?	?
CCCN(CC(=O)Nc1ccccc1C)C(=O)C1CCN(S(=O)(=O)c2cccc(C(F)(F)F)c2)CC1	–	–	·	–	–[0.501 µM]
N#CC1(NC(=O)COC(=O)C23CC4CC(CC(O)(C4)C2)C3)CCCCC1	–	–	–	–	–
COC(=O)c1ccccc1NC(=O)c1ccc(COc2cccc3ccccc23)o1	–	–	56µM	–	?
CCOC(=O)C1CCN(C(=O)Nc2ccc3nc(-c4ccco4)c(-c4ccco4)nc3c2)CC1	39.8µM	79.4µM	14.1µM	11.2µM	1.58µM
Cc1ccc(Cl)cc1-n1c(CCC(=O)O)ccc1-c1cccs1	–	?	·	?	11.2µM
CCc1cc2c(cc3c(=O)n(CC(=O)NCCCN4CCCCCC4)nc(CC)n32)s1	–	–	–	–	50.1µM
CN(C1=C(N2CCOCC2)C(=O)c2ccccc2C1=O)c1ccccc1	35µM	16µM	–	10µM	10µM
Fc1ccc(CSc2nnc(-c3cccnc3)n2Cc2ccco2)cc1	–	–	40µM	–	50µM
Cc1cc(=O)oc2cc(OCC(=O)NCc3cccnc3)ccc12	–	–	–	–	–
C#Cc1ccc([C@@H]2C=C(C(=O)N3CCOCC3)O[C@H](OCc3ccc(CO)cc3)C2)cc1	–	–	·	·	·
Cc1ccc(C)c(OCCCNCc2ccccc2)c1	–	45µM	–	?	?
COc1ccc(C2=NN(C(=O)CSc3nnc(C)n3C)C(c3ccco3)C2)cc1 (centres undefined)	–	–	–	–	50µM
Cc1noc(C)c1COC(=O)C1COc2ccccc2O1 (centres undefined)	–	–	–	·	–
Cc1ccc(Cn2ccc(NC(=O)c3noc4c3CCc3ccccc3-4)n2)cc1	–	–	16µM	–	–
CCOc1ccc(-c2nn[nH]n2)cc1	–	50µM	–	?	–[2.33 µM]
COc1cccc(NC(=O)Cn2c(=O)n(-c3ccc(C)cc3)c(=O)c3ccc(C(=O)NCc4ccco4)cc32)c1	–	–	·	·	–
Cc1cc(NS(=O)(=O)c2ccc(NC(=S)NC(=O)c3cccnc3)cc2)no1	–	31.6µM	–	?	44.7µM
COc1ccccc1N1CCN(c2cc(C)nc3nc(-c4ccc(C)cc4)nn23)CC1	–	–	·	–	–
O=C(N/N=C/C=C/c1ccccc1)c1cccnc1	–	–	–	–	–
c1ccc(CC2CCN(Cc3ccccn3)CC2)cc1	?	7.94µM	–	50.1µM	·
COc1cccc(NC(=O)C2CCN(S(=O)(=O)c3ccc4[nH]c(=O)ccc4c3)CC2)c1	–	–	–	–	–
O=C(N/N=C/c1ccccn1)c1ccc(Cl)cc1	–	–	32µM	–	?
O=[N+]([O-])c1ccc(O)c(/C=N/n2c(-c3ccccc3)n[nH]c2=S)c1	–	5.6µM	?	–	–[0.501 µM]
S=C1NC2=C(CCCC2)C2(CCCCC2)N1	–	–	–	–	7.08µM

Screens from PubChem.
